In the library only some 2.3% were active in any assay of this set; here they are far more common.
SENP6 inh: inhibitors of human SENP6 protease; 330,000 tested, 1.8% active; AID 2599; Q9GZR1; Recombinant SENP6 catalytic domain, aminoluciferin luminescence; inhibition, % at 10 µM;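 active means inhibition above about 50% at the single tested dose, limit read from the data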
SENP7 block: inhibitors of human SENP7 protease; 330,000 tested, 1.5% active; inhibition, % at 5 µM; recombinant SENP7, Z-RLRGG-aminoluciferin luminescence, 40 min; AID 434973;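 active means inhibition above about 50% at the single test dose, limit read from the data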
Target sequence (Q9BQF6 706-1050 limits assumed): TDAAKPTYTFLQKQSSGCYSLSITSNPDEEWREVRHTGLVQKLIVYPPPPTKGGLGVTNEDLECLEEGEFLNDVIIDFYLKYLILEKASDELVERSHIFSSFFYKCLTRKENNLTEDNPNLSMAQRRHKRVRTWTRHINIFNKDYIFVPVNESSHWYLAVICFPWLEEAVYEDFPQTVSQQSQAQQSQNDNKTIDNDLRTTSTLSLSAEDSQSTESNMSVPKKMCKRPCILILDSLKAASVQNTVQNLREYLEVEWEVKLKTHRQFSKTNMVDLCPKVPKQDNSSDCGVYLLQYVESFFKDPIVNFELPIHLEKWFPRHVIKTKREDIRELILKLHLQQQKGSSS
SENP8 block-1: inhibitors of human SENP8 protease | inhibition, % at 10 µM | AID 2540 | 330,000 tested, 1.2% active | purified SENP8, Z-RLRGG-aminoluciferin cleavage, luminescence | Q96LD8; in the data active means inhibition above about 50%
Target sequence (Q96LD8 whole entry, looked up): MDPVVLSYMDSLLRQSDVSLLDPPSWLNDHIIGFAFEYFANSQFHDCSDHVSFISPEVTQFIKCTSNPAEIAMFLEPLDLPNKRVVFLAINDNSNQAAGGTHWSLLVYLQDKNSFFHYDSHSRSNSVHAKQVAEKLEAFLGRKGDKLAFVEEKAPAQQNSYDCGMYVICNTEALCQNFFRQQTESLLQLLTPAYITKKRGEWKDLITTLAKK
SENP8 block-2: SENP8 (human) protease inhibition; recombinant SENP8, Nedd8 substrate fluorescence; inhibition, % at 20 µM; 360,000 tested, 0.64% active; AID 602440; in the data active means inhibition mostly above about 40%, no sharp cut-off; inactive means mostly below about 27%
LGR2 inh: Drosophila LGR2 receptor signaling inhibition | 380,000 tested, 0.35% active | HEK293 LGR2, CRE-luciferase, bursicon-stimulated, 4 h | inhibition, % at 9.99 µM;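 active means drop in luminescence signal, shown as inhibition above about 50% in the replicate tests, limit read from the data, passing the limit was not always enough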;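 further: agonist challenge used bursicon conditioned medium at about half maximal strength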
HSP90 refold inh: HSP90 refolding inhibition in rabbit reticulocyte lysate | luciferase refolding luminescence, 3 h | inhibition, % at 5.6 µM | 290,000 tested, 0.91% active;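 active means inhibition above the screen-wide mean plus 3 SD, computed separately per campaign, cut at about 16% in these data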;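 further: inhibitors lower the luminescence because luciferase stays unfolded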
SENP8 confirm: confirmation of human SENP8 protease inhibitors; shares compounds with SENP7 block; Recombinant SENP8, Z-RLRGG-aminoluciferin luminescence, 60 min; inhibition, % at 12.5 µM; 6,200 tested, 40% active; AID 488912;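 active means mean inhibition across replicates above about 50%, limit read from the data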
SENP6 conf: human SENP6 inhibition, confirmed | shares compounds with SENP7 block | recombinant SENP6, Z-RLRGG-aminoluciferin luminescence | inhibition, % at 12.5 µM | 6,200 tested, 58% active | AID 488915
SENP7 conf: confirmation of human SENP7 protease inhibitors | 6,200 tested, 69% active | AID 488917 | recombinant SENP7, Z-RLRGG-aminoluciferin luminescence, 40 min | shares compounds with SENP7 block | inhibition, % at 12.5 µM
Casp3 select: selectivity test for SENP inhibitors: human caspase-3 inhibition; AID 488918; purified caspase-3, Z-DEVD-aminoluciferin luminescence, 60 min; 6,200 tested, 60% active; shares compounds with SENP7 block; inhibition, % at 12.5 µM;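 active means mean inhibition above about 50%, limit read from the data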
SENP luc ctr: counter-screen for SENP inhibitors: luminescence interference; shares compounds with SENP7 block; Pre-incubated SENP8/Z-RLRGG-aminoluciferin, luciferase luminescence interference; inhibition, % at 12.5 µM; 6,200 tested, 39% active;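 active means mean inhibition above about 50% when retested at one dose, limit read from the data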
Of the large screens only hits and unclear results are named; the others gave an inactive call (follow-up assays come after a bar, where shown).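 How the source made its calls, unless noted: active means mean inhibition above about 50% in the one-dose retest (limit read from the data); inactive means the rest.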

C[C@@H]1CN([C@@H](C)CO)C(=O)Cc2cc(NC(=O)Cc3ccccc3)ccc2O[C@H]1CN(C)C	none (no result: SENP6 inh, SENP7 block, SENP8 block-1, SENP8 block-2, HSP90 refold inh)
CNC[C@H]1OCCCC[C@@H](C)Oc2ccc(NC(=O)Nc3cccc4ccccc34)cc2C(=O)N([C@H](C)CO)C[C@H]1C	none (no result: SENP6 inh, SENP7 block, SENP8 block-1, SENP8 block-2, HSP90 refold inh)
COc1cc(-c2ccc(NC(C)=O)c(OC)c2)ccc1NC(C)=O	none
CN(C)C(=O)C[C@H]1CC[C@H]2[C@H](COc3ccc(NC(=O)C4CCCC4)cc3C(=O)N2C)O1	none (no result: SENP6 inh, SENP7 block, SENP8 block-1, SENP8 block-2, HSP90 refold inh)
CN=c1scc(-c2ccccc2F)n1/N=C/c1ccc[nH]1	SENP8 block-1 91, LGR2 inh 93, HSP90 refold inh 85 | SENP8 confirm 98 | SENP6 conf 100 | SENP7 conf 103 | Casp3 select 96 | SENP luc ctr 97
COc1ccc(N=Cc2sc(O)c3ccccc23)cc1	SENP6 inh 62, SENP7 block 70, SENP8 block-1 79 (no result: LGR2 inh) | SENP8 confirm 93 | SENP6 conf 92 | SENP7 conf 100 | Casp3 select 73 | SENP luc ctr 81
CO[C@H]1CN(C)C(=O)c2ccc(NS(=O)(=O)c3ccc(Cl)cc3)cc2OC[C@H](C)N(C)C[C@@H]1C	none (no result: SENP6 inh, SENP7 block, SENP8 block-1, SENP8 block-2, HSP90 refold inh)
Cc1ccccc1Nc1nc(N)c2ccccc2n1	SENP7 block 94.8, SENP8 block-1 91.1, HSP90 refold inh 18.4 | SENP8 confirm 93.7 | SENP6 conf 95.2 | SENP7 conf 101.6 | Casp3 select 96.9 | SENP luc ctr 95.2
COc1ccccc1/C=C1\SC(=S)N(CCC(=O)Nc2ccc(C(=O)O)c(O)c2)C1=O	SENP6 inh 72.3, SENP8 block-1 64.1 | SENP8 confirm 77.0 | SENP6 conf 76.3 | SENP7 conf 79.3 | Casp3 select inactive | SENP luc ctr 81.2
O=C(O)COn1c(-c2ccccc2)nc2ccc([N+](=O)[O-])cc21	SENP6 inh 82, SENP7 block 88, SENP8 block-1 70 | SENP8 confirm inactive | SENP6 conf inactive | SENP7 conf inactive | Casp3 select 53 | SENP luc ctr 56
CCSc1ccc(-c2ccc(C)cc2)nn1	none (no result: SENP6 inh, SENP7 block, SENP8 block-1)
C[C@H](CO)N1C[C@H](C)[C@@H](CN(C)C(=O)CN(C)C)Oc2cc(-c3ccncc3)ccc2S1(=O)=O	none (no result: SENP6 inh, SENP7 block, SENP8 block-1, SENP8 block-2, HSP90 refold inh)
CCCCCN1C=CC=C/C1=C\C=C(C#N)C#N	none
Cn1cc(C(=O)O)c(-c2ccc3c(c2)OCCCO3)n1	none
O=C(N/N=C/c1cccc([N+](=O)[O-])c1O)C(O)(c1ccccc1)c1ccccc1	none
O=C1/C(=C/c2ccco2)Cc2ccccc21	SENP6 inh 66 | SENP8 confirm inactive | SENP6 conf 67 | SENP7 conf 90 | Casp3 select 72 | SENP luc ctr inactive
Cc1cc(NCc2ccccc2)n2ncc(-c3ccccc3)c2n1	none
Cc1cnc2c(c1)C(=O)c1ccccc1-2	none
COC(=O)c1ccccc1-c1ccc(/C=N/NC(N)=O)o1	none (no result: LGR2 inh)
Nc1ccccc1C#Cc1ccccc1	SENP6 inh 67, SENP7 block 66, SENP8 block-1 57 | SENP8 confirm inactive | SENP6 conf 76 | SENP7 conf 91 | Casp3 select 59 | SENP luc ctr 63
N=c1oc2cc(O)ccc2cc1C(=O)Nc1ccc(Cl)cc1	SENP6 inh 55, SENP8 block-1 54 | SENP8 confirm inactive | SENP6 conf inactive | SENP7 conf inactive | Casp3 select inactive | SENP luc ctr inactive
O=c1[nH]c(Nc2ccccc2Cl)cc2ccccc12	SENP6 inh 99, SENP7 block 92, SENP8 block-1 96 (no result: HSP90 refold inh) | SENP8 confirm 57 | SENP6 conf 86 | SENP7 conf 69 | Casp3 select inactive | SENP luc ctr inactive
O=C(Nc1ccc(Cl)c(Cl)c1)N[C@H]1CC[C@@H](CCn2cc(C3CCCC3)nn2)O[C@H]1CO	none (no result: SENP6 inh, SENP7 block, SENP8 block-1, SENP8 block-2, HSP90 refold inh)
O=C(Nc1cccc([N+](=O)[O-])c1)c1ccc(-c2ccccc2)cc1	none
Cc1noc(C)c1NC(=O)N(C)C[C@H]1OCCCC[C@@H](C)Oc2ccc(NC(=O)NC(C)C)cc2C(=O)N([C@H](C)CO)C[C@H]1C	none (no result: SENP6 inh, SENP7 block, SENP8 block-1, SENP8 block-2, HSP90 refold inh)
Cc1cccc(/C(N)=N/OC(=O)CCCc2ccccc2)c1	SENP6 inh 60 | SENP8 confirm inactive | SENP6 conf 52 | SENP7 conf 85 | Casp3 select 68 | SENP luc ctr inactive
O=C(Cn1nnc(-c2ccc3c(c2)OCO3)n1)Nc1ccccc1C(=O)O	SENP6 inh 89, SENP7 block 60, SENP8 block-1 80 | SENP8 confirm inactive | SENP6 conf 87 | SENP7 conf 97 | Casp3 select 87 | SENP luc ctr 87
Fc1ccccc1COc1ccc(C(=S)N2CCCC2)cc1	SENP6 inh 58, SENP8 block-1 64 | SENP8 confirm inactive | SENP6 conf inactive | SENP7 conf 60 | Casp3 select inactive | SENP luc ctr inactive
O=C(Nc1ccon1)c1cc2c(s1)CCCC2	SENP6 inh 89, SENP7 block 93, SENP8 block-1 84 (no result: LGR2 inh) | SENP8 confirm inactive | SENP6 conf 90 | SENP7 conf 100 | Casp3 select 92 | SENP luc ctr 63
N/C(=N\OC(=O)c1ccc2c(c1)OCO2)c1ccc([N+](=O)[O-])cc1	none
O=C(/C=C/c1ccc([N+](=O)[O-])cc1)Nc1cccnc1	SENP6 inh 71, SENP7 block 58 (no result: LGR2 inh) | SENP8 confirm inactive | SENP6 conf 64 | SENP7 conf 92 | Casp3 select 77 | SENP luc ctr inactive
CCN(CC)CC(=O)n1c2c(c3ccccc31)CCCC2	none (no result: LGR2 inh)
CN(C)c1ccc(-c2noc(-c3ccccc3O)n2)cc1	SENP7 block 90.0 (no result: LGR2 inh) | SENP8 confirm inactive | SENP6 conf inactive | SENP7 conf inactive | Casp3 select inactive | SENP luc ctr inactive
CCOC(=O)CN1C(=O)S/C(=C/c2ccc(C)o2)C1=O	none
Cc1ccc(NC(=O)NC(=O)CSc2nnc(-c3ccc(Cl)cc3Cl)n2N)c(C)c1	SENP6 inh 63.1, SENP7 block 58.5 | SENP8 confirm 56.4 | SENP6 conf 55.8 | SENP7 conf 83.1 | Casp3 select inactive | SENP luc ctr 72.2
